Assay results: the supplement of paper PMC8728848
Many of the other results were omitted from the sample, so the strongest signals are more common in it than they were.

Tests used:
Test in all cases: glycan array binding signal (z-score within array); higher = stronger binding
Conditions in all cases: glycan notation: IUPAC condensed, linker removed
[1] = target: Fuc(a1-2)Gal(b1-3)GlcNAc(b1-3)Gal(b1-4)Glc
How it was run: (§1)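 Glycan array data came from 3228 arrays in the Consortium for Functional Glycomics database, and only arrays with an available protein sequence were kept. Glycan names were put into IUPAC-condensed notation, and columns mapping to the same glycan were averaged. The binding signal is a within-array Z-score, averaged across arrays of one protein sequence run at different concentrations or buffers and across linkers. A negative Z-score can be read as non-binding.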

[2] = target: Fuc(a1-2)Gal(b1-3)GlcNAc(b1-3)[Fuc(a1-2)Gal(b1-3)GlcNAc(b1-6)]GalNAc
How it was run: as §1

[3] = target: Fuc(a1-2)Gal(b1-4)GlcNAc(b1-2)[Fuc(a1-2)Gal(b1-4)GlcNAc(b1-4)]Man(a1-3)[Fuc(a1-2)Gal(b1-4)GlcNAc(b1-2)Man(a1-6)]Man(b1-4)GlcNAc(b1-4)GlcNAc
How it was run: as §1

Fuc(a1-2)Gal6S(b1-4)Glc = target: Fuc(a1-2)Gal6S(b1-4)Glc
How it was run: as §1

[4] = target: Fuc(a1-2)[Gal(a1-3)]Gal(b1-3)GlcNAc(b1-6)GalNAc
How it was run: as §1

[5] = target: Fuc(a1-2)[Gal(a1-4)]Gal(b1-4)GlcNAc
How it was run: as §1

[6] = target: Fuc(a1-2)[GalNAc(a1-3)]Gal(b1-4)GlcNAc(b1-2)Man(a1-3)[Fuc(a1-2)[GalNAc(a1-3)]Gal(b1-4)GlcNAc(b1-2)Man(a1-6)]Man(b1-4)GlcNAc(b1-4)GlcNAc
How it was run: as §1

[7] = target: Fuc(a1-3)[GalNAc(b1-4)]GlcNAc
How it was run: as §1

Gal(a1-3)Gal(b1-3)GlcNAc = target: Gal(a1-3)Gal(b1-3)GlcNAc
How it was run: as §1

[8] = target: Gal(a1-3)Gal(b1-3)GlcNAc(b1-2)Man
How it was run: as §1

[9] = target: Gal(b1-3)GalNAc(b1-4)Gal(b1-4)Glc
How it was run: as §1

[10] = target: Gal(b1-3)GlcNAc(a1-6)Gal(b1-4)GlcNAc
How it was run: as §1

Gal(b1-3)GlcNAc(b1-2)Man = target: Gal(b1-3)GlcNAc(b1-2)Man
How it was run: as §1

[11] = target: Gal(b1-3)GlcNAc(b1-2)Man(a1-3)[Gal(b1-3)GlcNAc(b1-2)Man(a1-6)]Man(b1-4)GlcNAc(b1-4)[Fuc(a1-6)]GlcNAc
How it was run: as §1

[12] = target: Gal(b1-3)GlcNAc(b1-6)GalNAc
How it was run: as §1

[13] = target: Gal(b1-3)[Fuc(a1-4)]GlcNAc(b1-3)Gal(b1-3)[Fuc(a1-4)]GlcNAc
How it was run: as §1

[14] = target: Gal(b1-4)GlcNAc(b1-2)Man(a1-3)[GlcNAc(b1-2)Man(a1-6)]Man(b1-4)GlcNAc(b1-4)GlcNAc
How it was run: as §1

[15] = target: Gal(b1-4)GlcNAc(b1-2)[Gal(b1-4)GlcNAc(b1-6)]Man(a1-6)[Gal(b1-4)GlcNAc(b1-2)Man(a1-3)]Man(b1-4)GlcNAc(b1-4)[Fuc(a1-6)]GlcNAc
How it was run: as §1

[16] = target: Gal(b1-4)GlcNAc(b1-2)[Gal(b1-4)GlcNAc(b1-6)]Man(a1-6)[GlcNAc(b1-4)][Gal(b1-4)GlcNAc(b1-2)Man(a1-3)]Man(b1-4)GlcNAc(b1-4)GlcNAc
How it was run: as §1

[17] = target: Gal(b1-4)GlcNAc(b1-3)Gal(b1-4)GlcNAc(b1-3)Gal(b1-4)GlcNAc(b1-3)Gal(b1-4)GlcNAc(b1-3)Gal(b1-4)GlcNAc(b1-3)Gal(b1-4)GlcNAc(b1-2)Man(a1-3)[Gal(b1-4)GlcNAc(b1-3)Gal(b1-4)GlcNAc(b1-3)Gal(b1-4)GlcNAc(b1-3)Gal(b1-4)GlcNAc(b1-3)Gal(b1-4)GlcNAc(b1-3)Gal(b1-4)GlcNAc(b1-2)Man(a1-6)]Man(b1-4)GlcNAc(b1-4)GlcNAc
How it was run: as §1

[18] = target: Gal(b1-4)GlcNAc(b1-3)[Fuc(a1-3)GlcNAc(b1-6)]Gal(b1-4)Glc
How it was run: as §1

Gal3S6S(b1-4)GlcNAc = target: Gal3S6S(b1-4)GlcNAc
How it was run: as §1

Gal4S(b1-4)GlcNAc = target: Gal4S(b1-4)GlcNAc
How it was run: as §1

Gal6S(b1-4)Glc6S = target: Gal6S(b1-4)Glc6S
How it was run: as §1

Gal6S(b1-4)GlcNAc = target: Gal6S(b1-4)GlcNAc
How it was run: as §1

Gal6S(b1-4)GlcNAc6S = target: Gal6S(b1-4)GlcNAc6S
How it was run: as §1

B1: GS7807P-bth-537-23-537 (Bacteroides thetaiotaomicron) (protein)
chain: NYENINSNPYEAPDLSADGYALGSAMNNLAGCVVSPDVNTAQFTDCLLGGPLGGYFADSNAGFTETISNFNPKDDWSRVFLKSDKIIPTLYSNLTQVKLVSQNTNDPVPYAIAQVIKVAAMHRVTDAFGPIPYSQIGANGEIATPYDSQEVTYNTFFDELNAAIATLNENSNEQLVPTADYIYKGDVKKWIRFANSLKLRLAIRIAYANPVKAQQMAEEAVNPANGGVIESNADNATWNYFETSQNPIYVATRYNQVQTSDHGGVPCLTGGDTHAAADIICYMNGYKDNRREKFFTKSEWAGQDYVGMRRGIVIPELKTTGHKYSGVNIAPTSPLYWMNAAEVAFLRAEGQAVFNFSMGGTAESFYNQGIRLSFEQWGADGVEDYLKDDVNKPTAYTDPAGTNTYQNALSNITIKWNDSADKEEKQERIIVQKWIANWQLGNEAWADFRRTGYPKLIPVKENKSGGVVDSEKGARRMPYPLDEFVSNKANVEYAIANYLHGADNMATDVWWASKK
**Q.** How did the “glycan array binding signal (z-score)” value [1] turn out when B1 was run?
**A.** -0.288

**Q.** What about the “glycan array binding signal (z-score)” value [2] of the same binder?
**A.** 5.33

**Q.** And the “glycan array binding signal (z-score)” value [3]?
**A.** -0.271

**Q.** And the “glycan array binding signal (z-score)” value (Fuc(a1-2)Gal6S(b1-4)Glc)?
**A.** 0.294

**Q.** And the “glycan array binding signal (z-score)” value [4]?
**A.** 2.94

**Q.** What about the “glycan array binding signal (z-score)” value [5] of the same binder?
**A.** -0.331

**Q.** And the “glycan array binding signal (z-score)” value [6]?
**A.** 3.7

**Q.** And the “glycan array binding signal (z-score)” value [7]?
**A.** 0.192

**Q.** What about the “glycan array binding signal (z-score)” value (Gal(a1-3)Gal(b1-3)GlcNAc) of the same binder?
**A.** 0.94

**Q.** What about the “glycan array binding signal (z-score)” value [8] of the same binder?
**A.** 1.1

**Q.** What about the “glycan array binding signal (z-score)” value [9] of the same binder?
**A.** 0.496

**Q.** What about the “glycan array binding signal (z-score)” value [10] of the same binder?
**A.** -0.173

**Q.** What about the “glycan array binding signal (z-score)” value (Gal(b1-3)GlcNAc(b1-2)Man) of the same binder?
**A.** -0.221

**Q.** And the “glycan array binding signal (z-score)” value [11]?
**A.** 2.17

**Q.** And the “glycan array binding signal (z-score)” value [12]?
**A.** 1.42

**Q.** And the “glycan array binding signal (z-score)” value [13]?
**A.** -0.304

**Q.** And the “glycan array binding signal (z-score)” value [14]?
**A.** -0.348

**Q.** What about the “glycan array binding signal (z-score)” value [15] of the same binder?
**A.** -0.271

**Q.** And the “glycan array binding signal (z-score)” value [16]?
**A.** 2.06

**Q.** And the “glycan array binding signal (z-score)” value [17]?
**A.** 2.28

**Q.** And the “glycan array binding signal (z-score)” value [18]?
**A.** -0.071

**Q.** What about the “glycan array binding signal (z-score)” value (Gal3S6S(b1-4)GlcNAc) of the same binder?
**A.** 0.325

**Q.** What about the “glycan array binding signal (z-score)” value (Gal4S(b1-4)GlcNAc) of the same binder?
**A.** -0.373

**Q.** What about the “glycan array binding signal (z-score)” value (Gal6S(b1-4)Glc6S) of the same binder?
**A.** 2.21

**Q.** And the “glycan array binding signal (z-score)” value (Gal6S(b1-4)GlcNAc)?
**A.** 0.037

**Q.** And the “glycan array binding signal (z-score)” value (Gal6S(b1-4)GlcNAc6S)?
**A.** 2.01
